Results published in PubChem BioAssay (Tox21).
Records with an inconclusive call do not appear. Activity calls are given as the source filed them. Unless noted, calls follow the shape of the dose curve; as a rule, active = well fitted curve in the direction sought with a large enough effect in the repeat runs; inconclusive = weak or mixed curves; inactive = no such curve, though single readings can be large; an effect the other way counts as inactive or inconclusive.

Tests used:
[1] = target: Retinoic acid receptor RXR-alpha (Homo sapiens) (UniProt P19793); assay: qHTS assay to identify small molecule agonists of the RXR signaling pathway (AID 1159527; calls by dose curve; also: nearly all actives have a fitted effect of over 35% in size; also: potency is read from the fitted curve at half-maximal effect)
Summary of the method: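 Compounds in DMSO were added to RXR-alpha-UAS-bla HEK 293T cells kept in 2% charcoal-stripped serum, and incubated 16 hr at 37 C with 5% CO2. Reporter signal came from a 2 hr B/G FRET substrate step.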

[2] = qHTS assay to identify small molecule agonists of the RXR signaling pathway - cell viability counter screen (AID 1159529);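 also: HEK 293T cells carrying an RXR-alpha UAS beta-lactamase reporter; series mostly up to about 77 µM; nearly all actives have a fitted effect of over 50% in size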
Summary of the method: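 Counter screen: CellTiter-Glo luminescence. Cells: RXR-alpha-UAS-bla HEK 293T. Medium: 2% charcoal-stripped FBS. Treatment: 16 h, 37 C. Reagent incubation: 30 min, RT.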

[3] = qHTS assay to identify small molecule antagonists of the retinoid acid receptor (RAR) signaling pathway - cell viability counter screen (AID 1159551); also: nearly all actives have a fitted effect of over 35% in size
Summary of the method: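 Luminescent ATP quantitation (CellTiter-Glo) gave cell viability in C3RL4 cells exposed to test chemicals for 6 h at 37 C alongside 1 uM final retinol.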

[4] = qHTS assay to identify small molecule antagonists of the retinoic acid receptor (RAR) signaling pathway (AID 1159552; also: nearly all actives have a fitted effect of over 50% in size)
Summary of the method: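 Antagonism of retinol-induced RARE reporter activity was measured in C3RL4 cells. Exposure to compounds and 1 uM final retinol lasted 6 hr at 37 C, with luminescence as endpoint.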

[5] = qHTS assay to identify small molecule agonists of the retinoic acid receptor (RAR) signaling pathway (AID 1159553); also: potency is read from the fitted curve at half-maximal effect
Summary of the method: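 Luminescence from a RARE-driven luciferase reporter in C3RL4 cells served as the read-out, measured after 30 min with detection reagent at room temperature. Compounds in DMSO were applied for 6 hr at 37 C following overnight seeding.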

[6] = qHTS assay to identify small molecule antagonists of the estrogen related receptor (ERR) signaling pathway (AID 1224819;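 also: luminescence from an ERR-driven luciferase reporter measured with One-Glo reagent; series mostly up to about 46 µM; nearly all actives have a fitted effect of over 50% in size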)
Summary of the method: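 Seed ERR cells 2,000/well; rest 6 h at 37 C/5% CO2; pin compounds in DMSO; incubate 18 h at 37 C; add One-Glo; wait 30 min at room temperature; measure luminescence.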

[7] = tested on: estrogen-related receptor alpha (ERRalpha) with PGC-1alpha coactivator, human; assay: qHTS assay to identify small molecule antagonists of the estrogen related receptor signaling pathway with the pleiotropic PPARgamma coactivator (PGC) (AID 1224821; calls by dose curve;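 also: series mostly up to about 46 µM; lower luminescence signal means antagonism of PGC/ERR signalling; nearly all actives have a fitted effect of over 50% in size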)
Summary of the method: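 Cells engineered for PGC/ERR signalling (line from NTP) were plated 6 h at 37 C/5% CO2, then exposed to DMSO-dissolved compound for 18 h at 37 C. Luciferase activity was read by One-Glo luminescence after 30 min at room temperature.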

[8] = qHTS assay to identify small molecule antagonists of the estrogen related receptor signaling pathway with the pleiotropic PPARgamma coactivator (PGC) cell viability counter screen (AID 1224822;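 also: series mostly up to about 46 µM; viability read after 17.5 h compound exposure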)
Summary of the method: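 Cells: PGC/ERR, 2,000/well, 1536-well format. Pre-incubation 6 h, 37 C/5% CO2. Compound exposure 17.5 h, 37 C. Detection: CellTiter-Fluor, 30 min, fluorescence.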

[9] = qHTS assay to identify small molecule agonists of the estrogen related receptor signaling pathway with the pleiotropic PPARgamma coactivator (PGC) (AID 1224823)
Summary of the method: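 PGC/ERR reporter cells were seeded, rested 6 h at 37 C/5% CO2, then exposed to compounds in DMSO by pin transfer for 18 h at 37 C. Luciferase activity was read as luminescence after One-Glo reagent and 30 min at room temperature.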
% is scaled to controls: 0 for no effect and ±100 for the full control effect.

Retinoic acid receptor RXR-alpha (Homo sapiens), sequence (P19793 whole entry, looked up): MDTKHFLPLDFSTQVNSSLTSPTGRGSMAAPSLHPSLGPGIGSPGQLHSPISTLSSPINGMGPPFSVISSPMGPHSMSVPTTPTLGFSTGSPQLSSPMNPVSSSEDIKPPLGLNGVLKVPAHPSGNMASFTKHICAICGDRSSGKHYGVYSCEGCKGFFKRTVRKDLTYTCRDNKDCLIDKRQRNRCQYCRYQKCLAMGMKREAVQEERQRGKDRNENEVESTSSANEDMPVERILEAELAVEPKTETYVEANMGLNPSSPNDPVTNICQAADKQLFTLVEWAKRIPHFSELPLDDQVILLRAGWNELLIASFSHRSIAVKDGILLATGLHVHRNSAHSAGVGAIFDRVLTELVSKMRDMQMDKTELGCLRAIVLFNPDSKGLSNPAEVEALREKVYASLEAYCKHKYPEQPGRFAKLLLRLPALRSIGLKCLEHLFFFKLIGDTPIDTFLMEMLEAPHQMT

COc1ccc(-c2cc(=O)c3c(O)cc(O[C@@H]4O[C@H](CO[C@@H]5O[C@@H](C)[C@H](O)[C@@H](O)[C@H]5O)[C@@H](O)[C@H](O)[C@H]4O)cc3o2)cc1O
inactive: Potency [1] | outcome [2] | outcome [3] | outcome [4] | Potency [5]

CCOc1cc([N+](=O)[O-])c(OCC)cc1N1CCOCC1
inactive: Potency [1] | outcome [2] | outcome [3] | outcome [4] | Potency [5]

Nc1cccc(O)c1
inactive: Potency [1] | outcome [2] | outcome [3] | outcome [4] | Potency [5]

Brc1ccc(-c2ccccc2)cc1
inactive: Potency [1] | outcome [2] | outcome [3] | Potency [5]

O=Cc1ccc(Cl)c(Cl)c1
inactive: Potency [1] | outcome [2] | outcome [3] | Potency [5]

CC(C)C(=O)OCCc1ccccc1
inactive: Potency [1] | outcome [2] | outcome [3] | outcome [4] | Potency [5]

CC(=O)OC(C)OC(=O)C(C)c1ccc(-c2ccccc2)c(F)c1 (stereo not given)
inactive: Potency [1] | outcome [2] | outcome [3] | outcome [4] | Potency [5]

O=C(NCCN1CCOCC1)c1ccc(Cl)cc1
inactive: Potency [1] | outcome [2] | outcome [3] | outcome [4] | outcome [6] | outcome [7] | outcome [8] | outcome [9]

O=C1c2cccc3c2[C@H](CCC3)CN1[C@@H]1CN2CCC1CC2
inactive: Potency [1] | outcome [2] | outcome [3] | outcome [4] | Potency [5]

CCOCCOC(=O)/C=C/c1ccc(OC)cc1
inactive: Potency [1] | outcome [2] | outcome [3] | outcome [4]
active: Potency [5] 33.5 µM

CN1C(C)(C)CCCC1(C)C
inactive: Potency [1] | outcome [2] | outcome [3] | Potency [5]

O=C(OCC(O)CO)c1ccccc1Nc1ccnc2c(C(F)(F)F)cccc12 (stereo not given)
inactive: Potency [1] | outcome [2] | outcome [3] | Potency [5]

Nc1ccc([N+](=O)[O-])c(N)c1
inactive: Potency [1] | outcome [2] | outcome [3] | outcome [4] | Potency [5]

C[C@H](N)[C@H](O)c1cccc(O)c1
inactive: Potency [1] | outcome [2] | outcome [3] | Potency [5]

CC(C)C[C@H](NC(=O)CNC(=O)[C@H](Cc1ccc(O)cc1)NC(=O)[C@H](CO)NC(=O)[C@H](Cc1c[nH]c2ccccc12)NC(=O)[C@H](Cc1cnc[nH]1)NC(=O)[C@@H]1CCC(=O)N1)C(=O)N[C@@H](CCCN=C(N)N)C(=O)N1CCC[C@H]1C(=O)NCC(N)=O (stereo in doubt)
inactive: Potency [1] | outcome [2] | outcome [3] | Potency [5]

CC(C)CC(=O)O
active: Potency [1] 10.7 µM
inactive: outcome [2] | outcome [3] | Potency [5]

CC(N)C(=O)OC(C)(C)Cc1ccc(Cl)cc1 (stereo not given)
inactive: Potency [1] | outcome [2] | outcome [3] | outcome [4] | Potency [5]

CCCCCCCCCCl
inactive: Potency [1] | outcome [2] | outcome [3] | outcome [4] | Potency [5]

Cc1ccc2ccc(Cl)cc2n1
inactive: Potency [1] | outcome [2] | outcome [3] | outcome [4] | Potency [5]

OCCCCC(O)CO (stereo not given)
active: Potency [1] 11.6 µM
inactive: outcome [2] | outcome [3] | Potency [5]

O=S(O)(O)=S
inactive: activation [1] 4.57% [at 6.98 µM] | activity change, negative = cytotoxicity [2] 0.418% [at 6.97 µM] | activity change, negative = cytotoxicity [3] 0.445% [at 8.39 µM] | activation [5] -0.738% [at 8.36 µM]

CCCCCCOc1ccccc1C(N)=O
inactive: Potency [1] | outcome [2] | outcome [3] | outcome [4]
active: Potency [5] 13.3 µM

N[C@@H](CCC(=O)Nc1ccc([N+](=O)[O-])cc1)C(=O)O
inactive: Potency [1] | outcome [2] | outcome [3] | outcome [4] | Potency [5]

CCN(C)C(=O)Oc1cccc([C@H](C)N(C)C)c1
inactive: Potency [1] | outcome [2] | outcome [3] | Potency [5]

COc1cc(N)ccc1C
inactive: Potency [1] | outcome [2] | outcome [3] | outcome [4] | Potency [5]

CC(=C(CCOC(=O)C(C)C)SSC(CCOC(=O)C(C)C)=C(C)N(C=O)Cc1cnc(C)nc1N)N(C=O)Cc1cnc(C)nc1N
inactive: Potency [1] | outcome [2] | outcome [3] | Potency [5]

N[C@@H](CCC(=O)N[C@@H](CS)C(=O)NCC(=O)O)C(=O)O
inactive: activation [1] 2.72% [at 15.8 µM] | activity change, negative = cytotoxicity [2] -1.04% [at 15.8 µM] | activity change, negative = cytotoxicity [3] 0.178% [at 19 µM] | activity, negative = inhibition [4] 29.9% [at 19 µM] | Potency [5]

COc1ccc2c(c1)C(=O)N(CCc1ccc(S(=O)(=O)NC(=O)NC3CCCCC3)cc1)C(=O)C2(C)C
inactive: Potency [1] | outcome [2] | outcome [3] | Potency [5]

O=C(NCC(O)CO)c1c(I)c(C(=O)NCC(O)CO)c(I)c(N(CCO)C(=O)CO)c1I (stereo not given)
inactive: Potency [1] | outcome [2] | outcome [3] | outcome [4] | Potency [5]

c1ccc2c(c1)ccc1c3ccccc3ccc21
active: Potency [5] 3.94 µM
inactive: Potency [1] | outcome [2] | outcome [3] | outcome [4]

Cc1ccccc1N=O
inactive: Potency [1] | outcome [2] | outcome [3] | Potency [5]

CCCCOC(=O)c1ccccc1
inactive: Potency [1] | outcome [2] | outcome [4] | Potency [5]

CCN1CCc2nc(N)oc2CC1
inactive: Potency [1] | outcome [2] | outcome [3] | outcome [8]

COC(=O)[C@@H]1[C@H]2C[C@H]3c4[nH]c5ccccc5c4CCN3C[C@@H]2CC[C@@H]1O
inactive: Potency [1] | outcome [2] | outcome [3] | outcome [6] | outcome [7] | outcome [8] | outcome [9]
